{
  "source": "PubChem BioAssay AID651734",
  "about": "(Southern Research Specialized Biocontainment Screening …, 2012)",
  "note": "Entries with a potency or affinity are not part of this list. A number with no mark means an inactive call. How the calls were made is not given here.",
  "data": [
    {"assay": "VEEV TC-83 cytopathic effect inhibition, confirmation, cell-based, TC-83 strain, set 7 (AID 651734)", "settings": "VEEV TC-83 infected cells; series mostly up to 50 µM; inhibition: at the top concentration", "units": {"inhibition": "%"}, "values": [
      {"compound": "COc1ccc(CNc2nc(=O)c3cccnc3s2)cc1", "inhibition": -4.9},
      {"compound": "COc1ccc(Nc2nc(=O)c3cccnc3s2)cc1", "inhibition": -0.67},
      {"compound": "CCN1CCN(Cc2nc3ccc(-c4ccccn4)cc3c(=O)n2-c2ccccc2)CC1", "inhibition": 11.6},
      {"compound": "CCN1CCN(C2c3ncccc3C(=O)N2c2ccccc2)CC1", "note": "(centres undefined)", "inhibition": 1.8}
    ]}
  ]
}
